# Reference: PubChem BioAssay
# Test: anti-His antibody binders, primary screen, artefact control for SMM control protein annotation, biochemical, small-molecule microarray, 635 nm fluorescence (AID 1128);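 also: score merges feature fluorescence with signal-to-noise for each printed compound spot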
# Settings: anti-His Alexa647 antibody binding, higher = more signal
row,Structure (SMILES),composite z-score
1,CC(C)C(=C=CC[C@@H](O)c1ccc(OCCO)cc1)CCO,-0.171
2,CC#CCO[Si](C#CCCCCCC)(C(C)C)C(C)C,-0.19
3,CN(C)CCCC[C@@H]1NC(=O)[C@H]2C[C@@H](C(=O)NCc3ccc(F)cc3)[C@@H](c3ccc(O)cc3)N2C1=O,2.75
4,CC(C)N1CC=CC23O[C@@H]4C=CCCOC(=O)C4[C@H]2C(=O)N(CCCCCO)[C@@H]3C1=O (stereo not given in full),3
5,COCCOC(=O)N1C(=O)[C@@]2(c3ccccc31)[C@H](C(=O)N1CCCCCCC1)[C@H]1C(=O)O[C@H](c3ccccc3)[C@H](c3ccccc3)N1[C@@H]2c1ccc(O)cc1,0.578
6,C#CCN([C@H](/C=C/C1CC1)[C@@H](O)Cc1ccccc1)[C@@H](Cc1ccccc1)C(=O)OC,0.482
7,COC(=O)[C@@]1(Cc2ccc(F)cc2)[C@H]2c3cc(C(=O)N(C)C)n(CCn4cc([N+](=O)[O-])nc4C)c3C[C@H]2CN1C(=O)c1ccccc1,1.07
8,CCOC(=O)C[C@H]1[C@H](OC(=O)Cc2ccc3c(c2)OCO3)[C@@H](NC(=O)c2ccccc2)c2cc(OCCCO)ccc2N1C(=O)Cc1ccc(OC)cc1,0.752
9,C[N+](C)(C)CCCC[C@@H]1NC(=O)[C@H]2C[C@@H](C(=O)NCCCCCNC(=O)CS)[C@@H](c3ccc(O)cc3)N2C1=O,2.82
10,CN1C(=O)[C@]2(CCS(=O)(=O)c3ccccc3)N=C(c3ccc(OCCCO)cc3)O[C@@H]2c2ccccc21,2.44
11,O=C1O[C@@H](c2ccccc2)[C@@H](c2ccccc2)N2[C@@H](c3ccc(OCCO)cc3)[C@]3(C(=O)Nc4ccc(C#CCCO)cc43)[C@@H](C(=O)Nc3nc4ccccc4s3)[C@H]12,0.324
12,COCCn1c(C(=O)N2CCCC2)cc2c1C[C@H]1CN(C(=O)c3ccccc3)[C@@](Cc3ccccc3)(C(=O)OC)[C@@H]21,1.09
13,CC(C)(C)N1CC=CC23O[C@@H]4/C=C\CCCOC(=O)C4[C@H]2C(=O)N(CCCCCCO)[C@@H]3C1=O (stereo not given in full),3.08
14,CCCC[C@@H](O)C1=C(COC)Cn2c(=O)n(-c3ccccc3)c(=O)n2[C@H]1CO,0.0209
15,COC(=O)[C@@H]1N=C(c2ccc(OCCCO)cc2)O[C@@H]1c1ccccc1CN=[N+]=[N-],-0.125
16,CN1C=C(C(=O)OCCS(C)(=O)=O)C(C(=O)OCCS(C)(=O)=O)=CC(CCCO)=CC1c1ccc(CN2CCCC2)cc1 (stereo not given),1.29
17,COCCOC(=O)N1C(=O)[C@@]2(c3ccccc31)[C@H](C(N)=O)[C@H]1C(=O)O[C@H](c3ccccc3)[C@H](c3ccccc3)N1[C@@H]2c1ccc(OCCO)cc1,0.918
18,CC(C)CNC(=O)[C@@H]1c2ccccc2C(=O)N(C(C)C)[C@H]1c1ccc(CO)cc1,-0.306

row,Structure (SMILES),composite z-score
1,CC(C)c1ccc(NN2C(C(O)C(C)C)C=CC3C(=O)N(c4ccccc4)C(=O)C32)cc1 (stereo not given),1.66
2,COCCOC(=O)N1C(=O)[C@@]2(c3cc(C#CCC(C(=O)OC)C(=O)OC)ccc31)[C@H](C(=O)N1CCCCCCC1)[C@H]1C(=O)O[C@H](c3ccccc3)[C@H](c3ccccc3)N1[C@@H]2c1ccccc1OCCO,2.09
3,O=C(NCCO)C1=C[C@H](Oc2ccccc2I)[C@@H](O)[C@H](NCc2ccc(F)cc2)C1,-0.223
4,COC(=O)Cn1c(C(=O)N(C)C)cc2c1C[C@H]1CN(C(=O)c3ccccc3)[C@@](Cc3ccc(OC)cc3)(C(=O)OC)[C@@H]21,0.817
5,[N-]=[N+]=NCc1ccccc1C[C@]1(C(=O)NCc2ccccc2)N=C(c2ccc(OCCCO)cc2)O[C@H]1c1ccccc1CN=[N+]=[N-],1.75
6,CC(=O)NCCCC[C@@H]1NC(=O)[C@H]2C[C@@H](C(=O)NCCCCCC[N+](C)(C)C)[C@@H](c3ccc(O)cc3)N2C1=O,1.54
7,[N-]=[N+]=NCc1ccccc1C[C@]1(C(=O)N2CCCCC2)N=C(c2ccc(OCCCO)cc2)O[C@H]1c1ccccc1,0.582
8,COc1ccc(CCNC(=O)[C@@]2(Sc3ccc(C)cc3)CC(=O)N(C(C)C)[C@@H]2c2ccc(CO)cc2)cc1,0.8
9,COC(=O)C(CC#Cc1ccc2c(c1)[C@]1(C(=O)N2)[C@H](c2ccc(O)cc2)N2[C@H](c3ccccc3)[C@H](c3ccccc3)OC(=O)[C@H]2[C@@H]1C(=O)N1CCc2cc(OC)c(OC)cc2C1)C(=O)OC,1.54
10,COc1ccccc1CN1C(=O)c2ccccc2[C@](Cc2ccccc2I)(C(=O)NCCCN(C)C)[C@@H]1c1ccc(CO)cc1,0.237
11,CN1C(=O)C2C(C1=O)C1C=C(c3ccc(CO)cc3)C2C(c2cccs2)N1C (stereo not given),0.495
12,NCCCC[C@@H]1NC(=O)[C@H]2C[C@@H](C(=O)NCc3ccc(F)cc3)[C@@H](c3cccc(OCCO)c3)N2C1=O,2.48
13,CC(C)(C)OC(=O)CC[C@]1(C(=O)N2CCOCC2)N=C(c2ccc(OCCCO)cc2)O[C@H]1c1ccccc1CN=[N+]=[N-],0.442
14,CC(C)[C@@H](C(=O)O)n1cc(-c2ccccc2)nn1,0.808
15,NCCCC[C@@H]1NC(=O)[C@H]2C[C@@H](C(=O)NCc3ccc(F)cc3)[C@@H](c3ccc(O)cc3)N2C1=O,2.05
16,O=C1OCCC=C[C@H]2OC34C=CCN(c5ccc(Cl)cc5)C(=O)[C@H]3N(CCO)C(=O)[C@@H]4C12 (stereo not given in full),-0.656
17,O=C1O[C@@H](c2ccccc2)[C@@H](c2ccccc2)N2[C@@H](c3ccc(O)cc3)[C@]3(C(=O)Nc4ccc(C#CC5=CCCCC5)cc43)[C@@H](C(=O)N3CCCCCCC3)[C@H]12,1.22
